HCMV antiviral: inhibitors of human cytomegalovirus. actives 4.5% (n = 410,000). activity change, negative = inhibition, % at 57.5 µM. HFF cells, HCMV-luciferase reporter, 72 h; active compounds read low; in the data active means activity change below about -60%; inconclusive means no clear call, values can overlap the other calls; inactive means above about -39%
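Cell-based, HFFs, 1000 cells/well, 16 h 37C; cpds in DMSO + HCMV-luc, MOI 1 PFU/cell; 72 h 37C; OneGlo luminescence after 5 min RT; norm. to buffer vs Salinomycin 10uM.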
Sm TGR inh: S. mansoni TGR enzyme inhibition | Q962Y6 | purified TGR, DTNB reduction, TNB absorbance 405 nm | Potency, µM (top dose mostly 114 µM), usual class: inhibitors | actives 3% (n = 360,000) | AID 485364; further: nearly all actives have a fitted effect of over 60% in size
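Kinetic colorimetric format: TGR-catalysed, NADPH-driven DTNB reduction monitored via TNB absorbance. Enzyme dispensed at 20 nM; compound exposure 15 min at room temperature before reaction start.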
TbPYK inhibitor: blocks Trypanosoma brucei pyruvate kinase; Q57TT1; TbPYK enzyme, Kinase-Glo Plus ATP luminescence, 45 min; Potency, µM (series often up to 76.8 µM), hits mostly inhibitors; actives 0.12% (n = 410,000); AID 624173; further: nearly all actives have a fitted effect of over 50% in size
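Assay buffer: 50 mM TEA pH 7.2, 100 mM KCl, 10 mM MgCl2, 0.05% BSA, 0.01% Tween-20. Pyruvate kinase from T. brucei plus substrate met compound, then ADP (130 uM final). Luminescence was read post 45 min RT.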
FMDV inh: antivirals against foot and mouth disease virus; FMDV antiviral cell-based qHTS; Potency, µM (series often up to 57.9 µM), actives largely listed as inhibitors; actives 1.2% (n = 410,000); AID 1159524; calls by dose curve; tested in HEK293T cells; further: read-out not given here; nearly all actives have a fitted effect of over 45% in size
FBPA Giardia inh: inhibitors of Giardia lamblia fructose-1,6-bisphosphate aldolase; A8B2U2; AID 2451; actives 0.71% (n = 290,000); Potency, µM (top dose mostly 59.6 µM), most hits filed as inhibitors; purified Giardia FBPA; further: nearly all actives have a fitted effect of over 55% in size
Target sequence (A8B2U2 whole entry, looked up): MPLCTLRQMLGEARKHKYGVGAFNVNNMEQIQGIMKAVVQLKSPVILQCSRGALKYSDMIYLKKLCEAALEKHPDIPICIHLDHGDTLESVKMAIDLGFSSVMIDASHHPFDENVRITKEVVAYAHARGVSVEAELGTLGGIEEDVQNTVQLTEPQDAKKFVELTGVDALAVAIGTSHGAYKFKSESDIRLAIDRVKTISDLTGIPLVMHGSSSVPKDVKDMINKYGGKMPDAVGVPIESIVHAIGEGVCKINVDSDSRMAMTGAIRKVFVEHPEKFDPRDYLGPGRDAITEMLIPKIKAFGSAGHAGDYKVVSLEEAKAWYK
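40 nM FBPA preincubated 10 min at RT with compound (up to 57.5 uM final), then substrate plus GAPDH/TPI/NAD/arsenate coupling and diaphorase/resazurin added. Fluorescence read after 20 min at RT, 525/598 nm.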
RE007 growth inh: less growth of the S. pombe RE007 Vpr strain; AID 651644; Potency, µM (doses to about 92.2 µM), most hits filed as inhibitors; S. pombe RE007 Vpr strain, BacTiter-Glo ATP luminescence, 24 h; actives 0.21% (n = 360,000); active means well fitted falling curve with a large enough effect; inconclusive means small, poorly fitted or top-dose-only effect; inactive means no such curve, though single readings can be large or run the other way; further: nearly all actives have a fitted effect of over 50% in size
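Fission yeast RE007 carrying one integrated HIV-1 vpr copy, seeded at OD 0.01 in PMG+AL medium with 23 nL pinned compound. Grown 24 h at 30 degrees; viability read by BacTiter-Glo luminescence after 5 min.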
A number is an active result; i = inactive; ? = inconclusive; nt = not tested or not shown; [ ] = dose if it differs, or a comment. Sampled rows, rich in hits. Any-hit rate of the full collection: about 7.7%. Unless noted, the call rests on the fitted dose curve; in most records, active means well fitted curve in the direction sought with a large enough effect; inconclusive means small, poorly fitted or top-dose-only effect, or another doubt; inactive means no such curve, though single readings can be large; an effect the other way counts as inactive or inconclusive.

SMILES	HCMV antiviral	Sm TGR inh	TbPYK inhibitor	FMDV inh	FBPA Giardia inh	RE007 growth inh
COc1ccc(Nc2nnc(-c3ccc(C)c(S(=O)(=O)NCc4nc5ccccc5[nH]4)c3)c3ccccc23)cc1	-95	i	i	i	nt	nt
COc1cc(Cl)c(C)cc1NC(=O)CC(c1ccc(F)cc1)N1Cc2ccccc2C1=O (stereo not given)	i	i	i	i	nt	nt
COc1ccc(C2/C=C\CN([S+](=O)([O-])c3ccc4ccccc4c3)C(C)C(=O)N2Cc2ccc(F)cc2)cc1 (stereo not given)	nt	nt	nt	nt	i	nt
COc1cc2c(cc1[N+](=O)[O-])-c1ccc([N+](=O)[O-])cc1C2	-68	nt	nt	nt	nt	nt
CC(=O)N1CCN(C(=O)c2sc3ncnc(NCC4CCCO4)c3c2C)CC1 (stereo not given)	nt	nt	nt	i	nt	nt
Cc1ccc(NC(=O)c2ccc(OC(F)(F)F)cc2)cc1S(=O)(=O)N(C)C	-99	i	i	32µM	i	i
CCCCCCC1Cc2cc(OC)c(OC)cc2C(C(C(=O)OCC)C(=O)OCC)O1 (stereo not given)	nt	nt	nt	nt	i[12.9 µM]	nt
CN(C(=O)CSc1nc2ccc(NC(=O)c3ccc(F)cc3)cc2s1)c1ccccc1	-81	i	i	?	nt	nt
Cc1cc(N2CCN(S(=O)(=O)c3ccc(Cl)cc3)CC2)c2ccccc2n1	-87	i	i	nt	i	i
COc1ccc(Cl)cc1C(=O)NCc1ccco1	?	45µM	i	i	i	i
Cc1cccc(CS(=O)(=O)c2ncc(Cl)c(C(=O)NCc3ccccc3)n2)c1	-92	7.9µM	i	32µM	nt	i
CC(=O)N1CCN(c2c(F)c(F)c(C(F)(F)F)c(F)c2F)CC1	-61	i	i	?	i	i
FC(F)(F)c1cccc(NC(=S)NNC(=S)Nc2ccc(Cl)cc2)c1	nt	i	nt	nt	i	nt
O=C(O)COc1ccc(-c2nccc(-c3ccccn3)n2)cc1	-71	i	i	?	?	i
O=C(NC(Cc1ccc(O)cc1)C(=O)N=Nc1c(O)[nH]c2ccccc12)c1ccccc1 (stereo not given)	-83	nt	i	i	nt	i
CC1=C(/C=C/C(C)=C/C=C/C(C)=C/C(=O)Nc2ccc(O)cc2)C(C)(C)CCC1	-77	i	i	?	i	i
COc1cc(C2NC(=O)N(C)C3=C2C(=O)N(c2cccc(Cl)c2)C3)ccc1O (stereo not given)	i	i	i	i	nt	nt
O=C(CC1N=C2c3ccccc3N=C(SCc3ccccc3F)N2C1=O)NCCc1ccccc1 (stereo not given)	i	i	i	i	nt	nt
O=[N+]([O-])c1cccc(C=Nc2cccc3ccccc23)c1O	i	i	i	i	i	i
CC(=O)Nc1nonc1-c1nnc(SCC(=O)Nc2ccc(C)cc2)n1-c1ccccc1	i	i	i	i	nt	nt
Cc1nnc(SCC(=O)Nc2ccc3c(c2)OCO3)o1	-60	i	i	i	i	i
CCCC[C@H](CN[C@@H](CNC)[C@H](C)CC)NCCC12CCC(CC1)C2	-97	i	i	i	i	i
COc1ccc(-c2oc3ncn4nc(-c5ccccc5Br)nc4c3c2-c2ccc(OC)cc2)cc1	i	i	i	i	nt	nt
COc1cc(S(=O)(=O)Nc2ccc(C)cc2)ccc1NC(=O)c1ccncc1	i	i	i	i	i	i
CCC1(C2CCN(Cc3c(C)[nH]c4ccccc34)CC2)NC(=O)N(Cc2ccc3c(c2)OCO3)C1=O (stereo not given)	nt	nt	nt	i	nt	nt
SMILES	HCMV antiviral	Sm TGR inh	TbPYK inhibitor	FMDV inh	FBPA Giardia inh	RE007 growth inh
CCOC(=O)c1sc2nc(C)nc(NCc3ccccc3)c2c1C	?	i	i	?	i	i
CC(=O)c1ccc(-n2c(CCC(=O)O)ccc2-c2ccccc2)cc1	i	40µM	i	i	i	i
Cc1nn(-c2ccccc2)c(Cl)c1CN(C(=O)CCl)c1cccc2ccccc12	-99	?	i	28µM	i	i
CCOC(=O)c1ccc(N2C(=O)c3n[nH]c(-c4cccs4)c3C2c2ccc(CC)cc2)cc1 (stereo not given)	-99	i	i	?	nt	nt
Cc1ccc(CSc2ncc(Cl)c(C(=O)NCc3ccccc3)n2)cc1	i	i	i	i	nt	nt
CN1C(=O)C(=Cc2coc3ccccc3c2=O)C(=O)N(C)C1=O	i	10µM	?	i	i	i
COC(=O)C1CCN(Cc2ccc3c(c2)CN(C(=O)c2cc(C)on2)CCO3)CC1	nt	nt	nt	i	nt	nt
O=C(Nc1cccc([N+](=O)[O-])c1)c1ccc([N+](=O)[O-])o1	-86.5	nt	i	?	nt	i
Oc1ccc(/C=N/N2CCN(C3c4ccccc4-c4ccccc43)CC2)cc1O	i	10µM	i	?	i	i
Cc1ccc(Cl)cc1N1CCN(CCNC(=O)Nc2ccc(Cl)cc2)CC1	-90.2	i	i	?	nt	nt
COc1ccc(Nc2cc3c(cn2)nc(-c2ccc(OC)c(OC)c2)n3C)cn1	i	nt	nt	nt	nt	nt
COc1ccc(-c2nc3c(C)cc(Br)cn3c2Cc2ccccc2C(F)(F)F)cc1OC	i	nt	nt	nt	nt	nt
O=C(Nc1ccccc1C(F)(F)F)N[C@H]1CC[C@@]23CCCN2C(=O)CCC[C@H]3C1Cc1ccccc1 (stereo not given in full)	i	nt	nt	nt	nt	nt
CN(C)c1ccc(C(=C2C=CC(=[N+](C)C)C=C2)c2ccccc2)cc1	nt	nt	i	nt	i	nt
CCOC(=O)c1cc(-c2ccc(C)cc2)n(CC(=O)Nc2ccccc2F)c1C	-81.7	i	i	i	nt	nt
CNc1nc(NCc2cccc(OC)c2)c2sccc2n1	?	nt	i	?	nt	i
COc1ccc(Cl)cc1-c1nc(-c2ccc(NC(=O)c3ccncc3)cc2)no1	i	nt	i	i	nt	i
COCc1ccc(C(=O)NC2CCCc3c2cnn3-c2ccc(C)c(C)c2)o1 (stereo not given)	-77	i	i	?	i	i
C=C(C)CSc1nc2sc3c(c2c(=O)n1-c1ccccc1)CC(C(C)C)OC3 (stereo not given)	i	i	i	i	nt	nt
C=CCN1C(=O)c2ccc(C(=O)N3CCN(S(=O)(=O)c4cccc(Cl)c4)CC3)cc2C1=O	-76	i	i	i	nt	i
COc1ccc(C(=O)n2nc(-c3ccco3)nc2NCc2cccs2)cc1OC	i	20µM	i	i	nt	nt
COc1ccc(N2CCN(C(=O)c3cc(NC(C)=O)c4c(c3)ncn4CCc3ccccn3)CC2)cc1	nt	nt	nt	i	nt	nt
CC1(C(=O)NCc2ccccc2)CCC(=O)N1CCCn1ccnc1 (stereo not given)	-99	nt	i	i	nt	i
CCC(OC(=O)c1ccc(S(C)(=O)=O)c([N+](=O)[O-])c1)C(=O)NC1C2CC3CC(C2)CC1C3 (stereo not given)	-94.6	nt	i	39.8µM	nt	nt
CN(C(=O)CSc1nc2ccc(NC(=O)CCc3ccccc3)cc2s1)c1ccccc1	?	i	i	?	nt	nt
SMILES	HCMV antiviral	Sm TGR inh	TbPYK inhibitor	FMDV inh	FBPA Giardia inh	RE007 growth inh
C/C(=N\N=C1\NC(=O)C(Cc2ccccc2)S1)c1ccccc1 (stereo not given)	i	i	i	i	i	i
CCOC(=O)c1cc(C)n(CC2CCC(C(=O)Nc3cccc(C(C)=O)c3)CC2)c1C (stereo not given)	i	i	i	i	nt	nt
CCOC(=O)CC1(C)Oc2cc(Cl)ccc2N1S(=O)(=O)c1ccc(C)cc1 (stereo not given)	-70	nt	nt	i	nt	i
COCCNC(=O)C1(C)CCCN(C(=O)c2c(F)ccc(C)c2F)C1 (stereo not given)	-64	nt	i	i	nt	i
C#CCOc1ccc(C2C3=C(CC(C)(C)CC3=O)N(CC(=O)O)C3=C2C(=O)CC(C)(C)C3)cc1OC	i	35.5µM	i	i	i	i
CC(C)c1ccc(Nc2cc(C(=O)NCCc3ccccc3)c3ccccc3n2)cc1	i	i	i	i	nt	nt
O=C(CCN1Cc2ccccc2C1)c1ccc2c(c1)OCCO2	i	0.89µM	?	nt	i	?
